Source: ChEMBL document CHEMBL4808148, “HDAC6 screening dataset using tau-based substrate in an enzymatic assay yields selective inhibitors and activators” (2021)
Out of some 5,600 compounds screened, about 390 (7%) showed an effect of 50% or more. The sample holds strong results, similar compounds and a random draw of the others, so the mix is not that of the screen. Residues, ends and D or L forms follow the SMILES beside them.

Key:
[1] = target: T1, Protein deacetylase HDAC6 (Homo sapiens) (UniProt Q9UBN7); settings: at 10 µM
T1 sequence (whole entry): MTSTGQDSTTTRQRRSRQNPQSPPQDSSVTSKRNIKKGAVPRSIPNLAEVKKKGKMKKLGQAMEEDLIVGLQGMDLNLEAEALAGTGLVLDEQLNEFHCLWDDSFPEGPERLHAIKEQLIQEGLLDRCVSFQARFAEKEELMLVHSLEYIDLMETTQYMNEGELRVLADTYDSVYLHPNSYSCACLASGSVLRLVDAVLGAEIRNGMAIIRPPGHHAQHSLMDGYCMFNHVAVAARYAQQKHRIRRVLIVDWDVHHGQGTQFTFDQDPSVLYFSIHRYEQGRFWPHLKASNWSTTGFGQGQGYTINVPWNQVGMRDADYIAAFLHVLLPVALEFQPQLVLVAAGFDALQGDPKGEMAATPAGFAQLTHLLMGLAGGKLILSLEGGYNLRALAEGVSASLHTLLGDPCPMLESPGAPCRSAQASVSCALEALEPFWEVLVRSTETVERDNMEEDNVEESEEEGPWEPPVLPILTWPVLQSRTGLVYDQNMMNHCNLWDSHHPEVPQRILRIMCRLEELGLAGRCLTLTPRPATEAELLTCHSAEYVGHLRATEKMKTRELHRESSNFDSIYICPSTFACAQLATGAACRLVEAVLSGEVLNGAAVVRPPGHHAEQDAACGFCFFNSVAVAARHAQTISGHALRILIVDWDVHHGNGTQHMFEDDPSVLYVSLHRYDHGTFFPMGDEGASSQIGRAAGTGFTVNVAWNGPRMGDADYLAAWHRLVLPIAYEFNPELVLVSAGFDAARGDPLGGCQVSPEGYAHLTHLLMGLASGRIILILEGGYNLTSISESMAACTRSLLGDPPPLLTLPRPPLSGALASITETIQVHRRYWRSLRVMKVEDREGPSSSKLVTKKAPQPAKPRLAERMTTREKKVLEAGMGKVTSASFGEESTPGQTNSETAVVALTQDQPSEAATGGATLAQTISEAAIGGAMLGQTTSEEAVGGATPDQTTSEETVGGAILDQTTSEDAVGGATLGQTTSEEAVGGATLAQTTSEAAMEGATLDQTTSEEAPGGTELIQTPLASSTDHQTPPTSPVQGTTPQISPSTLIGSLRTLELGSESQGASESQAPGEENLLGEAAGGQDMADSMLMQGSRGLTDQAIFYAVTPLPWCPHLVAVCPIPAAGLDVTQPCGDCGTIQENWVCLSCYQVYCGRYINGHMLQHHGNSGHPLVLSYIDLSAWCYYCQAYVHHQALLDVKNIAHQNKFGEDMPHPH

[2] = target: Protein deacetylase HDAC6 (Homo sapiens) (UniProt Q9UBN7); settings: at 10 µM; remark: listed apart in the source

Molecule | inhibition [1] [%] | inhibition [2] [%]
CNC(=O)c1ccccc1Nc1nc(Nc2ccc3c(c2OC)CCC[C@H](N2CCN(CCO)CC2)C3)ncc1Cl | 11.5 | 
Cc1cc(/C=C2\SC(=O)N(c3ccccc3)C2=O)c(C)n1-c1cccnc1 | 96.7 | 
CN(Cc1cccc(-c2ccccc2)c1)C(=O)Oc1ccc(-c2ccc(C(N)=O)cc2)cc1 | 25.7 | 
CC(C)OC(=O)N[C@H]1Cc2c(n(Cc3ccccn3)c3ccc(C#N)cc23)C1 | -8.91 | 
O=C(Nc1cccc(C(F)(F)F)c1)Nc1ccc(Br)cc1-c1nnn[nH]1 | -9.24 | 
N#[N+]/C=C(\[O-])CC[C@H](N)C(=O)O | 28.2 | 
O=C1C2CC3CC1CC(O)(C3)C2 | 26.7 | 
C[C@H](CCC(=O)O)[C@H]1CC[C@H]2[C@@H]3[C@H](O)C[C@@H]4C[C@H](O)CC[C@]4(C)[C@H]3CC[C@]12C | 3.14 | 
O=C(OCCO)c1ccccc1O | 5.24 | 
COC(=O)N[C@@H](C)CNc1nccc(-c2cn(C(C)C)nc2-c2cc(Cl)cc(NS(C)(=O)=O)c2F)n1 | -2.53 | 
Cc1nc2c(c(=O)[nH]1)CSCC2 | 36 | 
Brc1ccc(NC2C3CC4CC(C3)CC2C4)cc1 (stereo unspecified) | 5.83 | 
FCc1ccc(OCCOc2ccc(Cl)cc2Cl)c(Cl)n1 | 61.7 | 
CN(C)CCN1C(=O)c2cccc3cc(NC(N)=O)cc(c23)C1=O | -8.72 | 
CN(CCOP(=O)(O)O)C(=N)N | 20.7 | 
COc1ccccc1OC(=O)CNC(=O)Cc1ccc(C(=O)c2ccc(C)cc2)n1C | 27.4 | 
CC(C)CC(NC(=O)C1CCCN1)C(=O)NCC(N)=O (stereo not drawn) (H-Pro-Leu-Gly-NH2; configuration not given here) | 40.6 | 
COc1ccc(NS(=O)(=O)c2ccc(/N=N/c3ccc(O)c(C(=O)O)c3)cc2)nn1 | 35.8 | 
COc1ccc2cc(-c3cc(-c4cc(Cl)cc(Cl)c4)nn3[C@@H](C)c3ccc(C(=O)NCCC(=O)O)cc3)ccc2c1 | 18.3 | 
O=C1CCC(c2ccccc2)(C2CCN(Cc3ccc(I)cc3)CC2)C(=O)N1 (stereo unspecified) | -1.98 | 
CC(=O)N1CCC(NC(=O)c2ccc(F)cc2)CC1 | 13.7 | 

Molecule | inhibition [1] [%] | inhibition [2] [%]
C[N+]1(CC2CC2)[C@@H]2C[C@@H](OC(=O)[C@H](CO)c3ccccc3)C[C@H]1[C@@H]1O[C@@H]12 (stereo partly specified) | -9.14 | 
O=C(C(c1ccccc1)c1ccccc1)N1CCN(CC(O)COc2cccc3ncccc23)CC1 (stereo unspecified) | 5.51 | 
CC(CC(c1ccccc1)c1ccccc1)NC(C)(C)C (stereo unspecified) | 13.9 | 
TOCOFERSOLAN, CHEMBL2108106 |  | 6.6
NCCCC[C@H](N)C(=O)O | -8.14 | 
Cc1ccc(-n2nc(C(C)(C)C)cc2NC(=O)NCc2cc(F)ccc2Oc2ccc3c(cnn3CCO)c2)cc1 | 30.6 | 
CC1(C)CC[C@]2(C(=O)O)CC[C@]3(C)[C@H](C(=O)C=C4[C@@]5(C)C=C(C#N)C(=O)C(C)(C)[C@@H]5CC[C@]43C)[C@@H]2C1 | 11.2 | 
Fc1ccc(C(c2ccccc2)(c2ccccc2F)n2ccnc2)cc1 (stereo unspecified) | -9.89 | 
CC(C)[C@@H](C)/C=C/[C@@H](C)[C@H]1CC[C@H]2C3=CC=C4C[C@@H](O)CC[C@]4(C)[C@H]3CC[C@]12C | 26.6 | 
Brc1c(Br)c(Br)c2[nH]nnc2c1Br | 55.5 | 
COc1nc(N)nc2c1ncn2[C@@H]1O[C@H](CO)[C@@H](O)[C@@H]1O | 35.9 | 
CCCCCCCCCCCCC/C=C/[C@@H](O)[C@@H](N)COP(=O)([O-])OCC[N+](C)(C)C | 23.4 | 
CCC(=O)NO | 83.8 | 
Cc1cc(C)c(NC(=O)N(Cc2ccc3c(c2)Cc2ccccc2-3)C2CCCCCC2)c(C)c1 | 0.9 | 
CCOc1ccc(S(=O)(=O)O)c2cccnc12 | 102 | 
COC(=O)c1cc2c(C(F)(F)F)cc(-c3ccccc3)cc2n1O | 16.7 | 
COc1cc(OC)c(/C=C/S(=O)(=O)Cc2ccc(OC)c(OP(=O)(O)O)c2)c(OC)c1 | 6.33 | 
C[C@@H](C1=C(CCN(C)C)Cc2ccccc21)c1ccccn1 | -1.4 | 
CCC[S+]([O-])c1ccc2[nH]c(NC(=O)OC)nc2c1 (stereo unspecified) | 18.6 | 
COc1ccc(N2CCOCC2)c2sc(NC(=O)N3CCC(C)(O)CC3)nc12 | 2.18 | 
